Our source for the Potency values is PubChem BioAssay AID504444 (National Center for Advancing Translational Sciences (NCATS), 2011).

Out of some 360,000 compounds screened, about 7,500 (2.1%) were called active. Not shown: some 20% with an inconclusive outcome. The call rests on the fitted dose curve; in most records, active means well fitted inhibition curve with a large enough effect; inconclusive means small, poorly fitted or top-dose-only effect, or effect the other way; inactive means flat fitted curve, though single readings scatter. Shown is part of a subset that was picked to be rich in actives. A call without a number means that no potency is given here.
Potency means the concentration at half of the fitted maximal effect.

This experiment can be described thus: Nrf2 qHTS screen for inhibitors. Further: nearly all actives have a fitted effect of over 60% in size. The following applies: A549 ARE-Fluc reporter, luciferase luminescence, 18-24 h; series mostly up to 46 µM. The method in brief: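 In this cell-based qHTS, ARE-driven firefly luciferase in A549 cells reports Nrf2 activity; the luminescent signal after BugLite lysis is the measured value, with a prior CellTiter-Fluor read for cell health.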
Regarding `CCc1nn(CC(=O)N2CCN(c3cc(C)ccc3C)CC2)c(=O)c2cc3occc3n12`, the Potency result is “inactive”.
As for `CC(=O)c1c(C)[nH]c(C(=O)OCC(=O)Nc2cc(S(=O)(=O)N3CCCCC3)ccc2C)c1C`, the Potency result is “inactive”.
`Cc1cc(C)c(NC(=O)CSc2nc3ccncc3[nH]2)c(C)c1`: the Potency result was “inactive”.
`COc1ccc(C2Nc3ccccc3C(=O)N2Cc2ccc(CNC(=O)CO)cc2)cc1COc1ccc(NC(C)=O)cc1` (stereo not given): the Potency entry was “inactive”.
As for `COc1cccc(NC(=O)CSc2cc(=O)n(C)c3ccc(Cl)cc23)c1`, the Potency result is “inactive”.
For the molecule `O=C(NCc1ccc(F)cc1)c1ccc(Cn2c(SCc3ccc(F)cc3)nc3cccnc32)cc1`, the Potency result is “inactive”.
`COc1cc(/C=C/C(=O)Nc2ccc(OC)c(S(=O)(=O)N3CCOCC3)c2)ccc1OCC#N`: the Potency was 9.2 µM (active).
As to `C[C@@H]1NS(=O)(=O)c2cc(Cl)ccc2O[C@@H]1c1ccccc1`, the Potency entry was “inactive”.
Regarding `CCOc1ccc(S(=O)(=O)N2CCN(C(=S)NCC3CCCO3)CC2)cc1` (stereo not given), the Potency entry is “inactive”.
Turning to `CCOC(=O)Cc1csc(SCC(=O)Nc2ccc(C)cc2F)n1`, the Potency result was “inactive”.
On to `Cc1ccc(S(=O)(=O)c2nc(-c3cccs3)oc2N2CCCCC2)cc1`, for which the Potency result was “inactive”.
As to `O=C(NNS(=O)(=O)c1ccc(F)cc1)c1ccc([N+](=O)[O-])cc1Cl`, the Potency result is “inactive”.
As for `CCOC(=O)C1CCCN(C(=O)c2sc3nc(C)nc(N4CCOCC4)c3c2C)C1` (stereo not given), the Potency result was “inactive”.
With `Cc1nn(Cc2ccc(F)cc2)c(C)c1NC(=O)c1noc2c1CCc1ccccc1-2`, the Potency was 20.6 µM (active).
With `CCOc1ccccc1NC(=O)Cn1nnc(C(=O)Nc2ccc(C)c(C)c2)c1N` the entry was “inactive”.
Take `Cc1ccccc1C(=O)N(Cc1ccc(N(C)C)cc1)CC1CCCO1` (stereo not given): the Potency result was “inactive”.
Take `CCOC(=O)c1ccc(NC(=O)c2ncn(-c3ccccc3)n2)cc1`: the Potency entry is “inactive”.
Consider `CCn1nnc2cc(C(=O)Nc3ccc(C(=O)OC(C)C)cc3)ccc21`, for which the Potency entry is “inactive”.
With `Cc1ccc(S(=O)(=O)c2nc(-c3cccs3)oc2NCc2cccnc2)cc1` the entry was “inactive”; with `O=C(CN1CCN(c2ccc(Cl)cc2)CC1)N1CCCC1`, “inactive”; with `CCCCCCn1c(CN2CCCCC2)nc2c1c(=O)n(C)c(=O)n2C`, “inactive”.
With `Oc1ccc(Cl)cc1C1C=C(c2ccc3c(c2)OCO3)NC(c2ccc(F)c(Br)c2)N1` (stereo not given) the entry was “inactive”; with `O=c1[nH]cnc2c1c(-c1ccccc1)cn2-c1ccc(F)cc1`, 25.9 µM (active); with `COc1ccccc1S(=O)(=O)NCc1ccc(C(=O)N(C)Cc2ccc(F)cc2)cc1`, 23.1 µM (active).
`O=C(Oc1cccc(C(=S)N2CCOCC2)c1)c1cccc(Cl)c1`: the Potency entry is “inactive”.
In the case of `CCCCN1CC(c2nc3ccccc3n2CCCCOc2ccc(C)cc2C)CC1=O` (stereo not given), the Potency result is “inactive”.
With `CCC1(C)Cc2c(sc3[nH]c(=S)n(Cc4ccccc4)c(=O)c23)CO1` (stereo not given), the Potency was 16.4 µM (active).
With `COc1cccc(/C=N/NC(=O)c2[nH]nc3c2CCc2ccccc2-3)c1O`, the Potency result is “inactive”.
`CSCCC(NS(=O)(=O)c1ccc(C)cc1)C(=O)N(C)CC(=O)Nc1ccccc1Br` (stereo not given): the Potency entry is “inactive”.
With `O=S(=O)(Nc1ccc2ccccc2c1)N1CCCCC1` the entry was “inactive”.
As for `CCC(=O)Nc1nc2ccccc2n1Cc1ccccc1C`, the Potency entry is “inactive”.
With `O=C(CSc1nnc(CN2CCCC2)n1-c1ccc(F)cc1)c1ccc2c(c1)OCO2` the entry was “inactive”; with `CCc1ccc(S(=O)(=O)c2nnn3c2nc(N2CCN(CC)CC2)c2sccc23)cc1`, “inactive”; with `O=c1c([N+](=O)[O-])cccn1Cc1ccc(F)cc1Cl`, 25.9 µM (active).
`O=[N+]([O-])c1ccc(COc2ccccc2CN2CCOCC2)cc1`: the Potency result was “inactive”.
With `C=CCNc1scc(-c2ccccc2)[n+]1CC=C` the entry was “inactive”; with `COc1ccccc1C1C(C#N)=C(N)Oc2c1c(-c1ccccc1)nn2-c1ccccc1` (stereo not given), 20.6 µM (active); with `Cc1ccc(CNC(=O)C2CCCN(S(C)(=O)=O)C2)cc1` (stereo not given), “inactive”.
In the case of `COc1ccc2c(c1)c(N1CCCC1=O)c(C(=O)Nc1ccc(OC)c(Cl)c1)n2C`, the Potency entry was “inactive”.
With `COc1cc(OC)c(NC(=O)Cc2ccc(-n3c(C)nc4cccnc43)cc2)cc1Cl`, the Potency entry is “inactive”.
With `Cc1ccc(C)c(S(=O)(=O)N(C)c2ccc(OC(=O)C3CCN(C(=O)c4ccc(F)cc4)CC3)cc2)c1` the entry was “inactive”; with `O=C(N/N=C/c1cccc([N+](=O)[O-])c1)c1ccncc1`, “inactive”; with `CCN(CC)S(=O)(=O)c1ccc(NC(=O)c2cnc(C)cn2)cc1`, “inactive”.
The same measure for `Cc1ccc(S(=O)(=O)N2CCC(C(=O)Nc3cc(C)ccc3C)CC2)cc1`: “inactive”; for `CC(C)(C)C(=O)Nc1ccc(C(=O)N/N=C/c2ccccc2OC(=O)c2ccc(Cl)cc2Cl)cc1`: 13 µM (active); for `CCC(=O)Nc1ccccc1-c1nc2ccccc2n(CC(=O)Nc2ccc(C)c(C)c2)c1=O`: “inactive”.
On to `O=C(Nc1cccc(C(=O)NC2CC2)c1)c1ccc(F)c(S(=O)(=O)N2CCOCC2)c1`, for which the Potency result was “inactive”.
In the case of `CCCc1cc(=O)[nH]c(SCC(=O)Nc2ccc(C(=O)Nc3ccccc3OC)cc2)n1`, the Potency entry is “inactive”.
As to `CCCCN(C(=O)CSCc1ccc(C)cc1)c1c(N)n(Cc2ccccc2)c(=O)[nH]c1=O`, the Potency result was “inactive”.
On to `COc1ccc(S(=O)(=O)N2CCN(C(=S)NCC3CCCO3)CC2)cc1OC` (stereo not given), for which the Potency result was “inactive”.
Turning to `CC(C)OC(=O)CN1CCN(c2ccc(Cl)cc2)CC1`, the Potency was 16.4 µM (active).
With `COc1cccc2oc(CCc3ccccc3)cc(=O)c12` the entry was “inactive”; with `COc1ccc(CCNC(=O)c2ccccc2-c2ccccc2C(=O)O)cc1OC`, “inactive”.
`Cc1ccc(OCc2nc(C#N)c(N3CCCC3)o2)cc1`: the Potency result was “inactive”.
Turning to `Cc1ccc(NC(=O)C2CC(=O)N(c3ccc4c(c3)OCCO4)C2)cc1S(=O)(=O)N1CCCCCC1` (stereo not given), the Potency is 5.8 µM (active).
For the molecule `O=C1C=C(c2ccnc3cc(Cl)ccc23)C[C@@H](c2ccc3c(c2)OCO3)C1`, the Potency is 9.2 µM (active).
With `COc1ccc(N2CCN(C(=O)CCSCc3ccccc3F)CC2)cc1` the entry was “inactive”.
Regarding `Cc1cccc(NS(=O)(=O)c2ccc(C)c(C(=O)NCC(c3ccccc3)N(C)C)c2)c1` (stereo not given), the Potency entry is “inactive”.
In the case of `Cc1cc(C)c(-c2csc(NC(=O)CCCc3nc4ccccc4c(=O)[nH]3)n2)c(C)c1`, the Potency was 9.2 µM (active).
The same measure for `COc1ccc(C2=Nn3c(nnc3-c3ccccc3O)SC2)cc1`: “inactive”.
